This is an account of results in PubChem BioAssay (NCATS).

Records with an inconclusive call do not appear. Active and inactive are the calls of the source. Calls come from the whole dose curve; as a rule, active = well fitted inhibition curve with a large enough effect; inconclusive = small, poorly fitted or top-dose-only effect; inactive = no such curve, though single readings can be large or run the other way. Starred links: 1 amine or outer side, 2 acyl side, 3 side chain; linkers in the order of their positions; H or OH if unused. Positions of bridges follow the written chain, without caps; N, C: chain ends. Non-standard residues stand in square brackets, D forms with d. Residues, ends and D or L forms follow the SMILES beside them. Chains are numbered I, II in the order given. Actinocin(9to1) = Cc1c2oc3c(C)ccc(C(=O)[*:1])c3nc-2c(C(=O)[*:2])c(N)c1=O; NMeV = CN[CH](C(=O)O)C(C)C; Sar = CNCC(=O)O
% is set by controls: 0 for no effect and ±100 for the full control effect.

This assay is described as follows: Primary qHTS for small molecule stabilizers of the endoplasmic reticulum resident proteome: Secreted ER Calcium Modulated Protein (SERCaMP) assay (AID 1508630). The following applies: SH-SY5Y GLuc-SERCaMP (Gaussia luciferase released on ER calcium loss) secretion, thapsigargin, luminescence; series mostly up to 38.4 µM; activity change, negative = inhibition: at the top concentration. An excerpt:
Assay Provider: Brandon K. Harvey Ph.D.
National Institute on Drug Abuse, National Institutes of Health, Baltimore, MD
Endoplasmic reticulum (ER) dysregulation is associated with human pathologies including neurodegenerative, cardiovascular, muscular, and diabetic conditions. Maintenance of ER calcium is critical for functions of the ER and its depletion can lead to loss of ER resident proteins, in a process termed exodosis. Therapeutic compounds capable of attenuating the redistribution of ER proteins under pathological conditions may slow or stop disease progression. To identify such compounds, we performed a quantitative high-throughput screen (qHTS) using the SERCaMP assay, which monitors secretion of ER resident proteins triggered by calcium depletion.
SERCaMP was initially developed as a reporter of ER calcium homeostasis using a Gaussia luciferase with a modified signal peptide and carboxy-terminus (GLuc-SERCaMP), modifications that confer secretion of the reporter in response to ER calcium depletion (Henderson et al., 2014). The assay was used to screen 9,501 compounds, including a collection of drugs approved by the FDA (US), EMA (EU), NHI (Japan), and HC (Canada) regulatory agencies (Huang et al., 2011). Since the SERCaMP reporter reflects the exodosis phenomenon (Trychta et al., 2018a), compounds identified in the screen have the potential to prevent exodosis by different mechanisms such as stabilizing ER calcium or augmenting ERS retrieval.
1. Henderson, M.J., Wires, E.S., Trychta, K.A., Richie, C.T., and Harvey, B.K. (2014). SERCaMP: a carboxy-terminal protein modification that enables monitoring of ER calcium homeostasis. Mol Biol Cell 25, 2828-2839.
2. Huang, R., Southall, N., Wang, Y., Yasgar, A., Shinn, P., Jadhav, A., Nguyen, D.T., and Austin, C.P. (2011). The NCGC pharmaceutical collection: a comprehensive resource of clinically approved drugs enabling repurposing and chemical genomics. Sci Transl Med 3, 80ps16.
3. Trychta, K.A., Back, S., Henderson, M.J., and Harvey, B.K. (2018a). KDEL Receptors Are Differentially Regulated to Maintain the ER Proteome under Calcium Deficiency. Cell Rep 25, 1829-1840 e1826.
SEQUENCE No. (1, 2, 3, etc.); […] (e.g., Cells, Incubation, Reagent, etc.); VALUE and DESCRIPTION.
1; Reagent; 5 uL; 1000 SH-SY5Y cells per wells
3; Compound; 23 nL; Control inhibitor / compound library
5; Reagent; 100 nM; Thapsigargin
7; Reagent; 1 uL; 0.5x coelenterazine
8; Detection; Luminescence; ViewLux imaging system
NOTES (numbers refer to sequence above)
1; SH-SY5Y human neuroblastoma cells stably expressing GLuc-SERCaMP (SH-SY5Y-GLuc-ASARTDL) cells were seeded in 1,536 well white tissue culture treated plates (Corning, Cat# 7464) in DMEM-high glucose-sodium pyruvate (ThermoFisher Scientific, Cat #10569) supplemented with 10% bovine growth serum (Hyclone), 10 U/ml penicillin (Gibco), 10 ug/ml streptomycin (Gibco), and 20 mM HEPES.
2; Assay plates were incubated for 5 hour at 37C in a humidified incubator containing 5% CO2.
3; qHTS libraries (23 nl, final concentrations of 1.53 uM, 7.67 uM, 38.3 uM) or controls (neutral control: DMSO, positive control: dantrolene) were added using a Kalypsis pin-tool Robotic System equipped with 1536 pinheads.
4; Cells were then incubated for 16 hours at 37C, 5% CO2.
5; Thapsigargin was added at 100 nM to deplete ER calcium stores.
6; Cells were incubated for 4 hour (37 °C, 5% CO2)
7; Gaussia luciferase in the medium was measured by adding 1 ul of 0.5x coelenterazine (final concentration 0.07x) prepared in Gaussia Luciferase Glow Assay Buffer (Pierce), without addition of the Cell Lysis Buffer Reagent.
8; Luminescence was measured using a ViewLux […] CCD imaging system (Perkin Elmer) equipped with clear filters. […] The same controls were also used for the calculation of the Z' factor, a measure of assay quality control, as previously described (Zhang et al., 1999). […]
In the case of `O=C(C=Cc1ccc(CN(CCO)CCc2c[nH]c3ccccc23)cc1)NO`, the “activity change, negative = inhibition” value was 0% (inactive).

In the case of `C[C@H]1O[C@H](O[C@H]2[C@H](O)[C@@H](O)[C@@H](O[C@H]3[C@H](O)[C@@H](O)C(O)O[C@H]3CO)O[C@H]2CO)[C@H](O)[C@@H](O)[C@H]1N[C@H]1C=C(CO)[C@@H](O)[C@H](O)[C@@H]1O` (stereo not given in full), the “activity change, negative = inhibition” value was -12.3% (inactive). `C[C@H]1[C@@H](OC(=O)CCC(=O)O)O[C@@H]2O[C@@]3(C)CC[C@@H]4[C@H](C)CC[C@@H]1[C@@]24OO3`: the “activity change, negative = inhibition” value is 185% (inactive). The same measure, in the same setting: with `OCC(O)C(O)C(O)CO` (stereo not given) the figure was 52.6% (inactive); with `O=[N+]([O-])c1cn2c(n1)OC[C@@H](OCc1ccc(OC(F)(F)F)cc1)C2`, 113% (inactive); with `N#CNC(=NCCCCCCOc1ccc(Cl)cc1)Nc1ccncc1`, 0% (inactive). Same read-out and setting: with `C=C1C(=O)O[C@H]2[C@@H]1CCC(C)=CCC[C@@]1(C)O[C@@H]21` the figure was 376% (inactive); with `C[C@@H](Oc1ccc2[nH]nc(C=Cc3cnn(CCO)c3)c2c1)c1c(Cl)cncc1Cl`, 306% (inactive). For the compound `C[C@H](NCc1ccc(OCc2cccc(F)c2)cc1)C(N)=O`, the “activity change, negative = inhibition” value is 218% (inactive). Still for that read-out and setting: with `CCC(C=C[C@@H]1OC(=O)C=C[C@H]1C)=C[C@H](C)CC=CC(C)=C[C@@H](C)C(=O)[C@@H](C)[C@H](O)[C@@H](C)CC(C)=CC(=O)O` the figure was 41.2% [at 1.51 µM] (inactive); with `C=C1CCC2[C@](C)(CO)C(O)CC[C@]2(C)C1CC=C1C(=O)OCC1O` (stereo not given in full), -14.5% [at 76.3 µM] (inactive).

Consider `CC[C@H](CC[C@@H](C)[C@H]1CC[C@H]2[C@@H]3CC=C4C[C@@H](O)CC[C@]4(C)[C@@H]3CC[C@]12C)C(C)C`, for which the “activity change, negative = inhibition” value is 235% (inactive). On the same count and under the same terms, with `CCCc1nc(C(C)(C)O)c(C(=O)O)n1Cc1ccc(-c2ccccc2-c2nn[nH]n2)cc1` the figure was -1.71% (inactive).

For `CCCCCCCCCCCCc1ccc(S(=O)(=O)Nc2nncs2)cc1`, the “activity change, negative = inhibition” value is 46.4% (inactive). Still for that read-out and setting: the same measure for `CCOC(=O)N1CCN([N+]([O-])=NOc2ccc([N+](=O)[O-])cc2[N+](=O)[O-])CC1`: 244% (inactive). Same read-out and setting: the same measure for `COc1cc(C[C@@H](CO)[C@H](CO)Cc2ccc(O)c(OC)c2)ccc1O`: 119% (inactive).

`O=C(C=CC#Cc1cccc(NS(=O)(=O)c2ccccc2)c1)NO`: the “activity change, negative = inhibition” value was 147% (inactive). Consider `C=C1C[C@@]2(O)O[C@@]3(C[C@H]2C(C)C)[C@H](C)CC[C@H]13`, for which the “activity change, negative = inhibition” value was 0% (inactive). Same read-out and setting: the same measure for `CCNC(=O)c1cc2c(-c3cc(OCCN4CCCC4)c(Cl)cc3Cl)nc(N)nc2s1`: 119% (inactive); for `C=CCNc1c(O)cc2c(O)c1C[C@@H](C)C[C@H](OC)[C@@H](O)[C@@H](C)C=C(C)[C@H](OC(N)=O)[C@@H](OC)C=CC=C(C)C(=O)N2`: -27.9% (inactive). On the same count and under the same terms, the same measure for `C=C(C)[C@@H]1CC[C@]2(C(=O)O)CC[C@]3(C)[C@H](CC[C@@H]4[C@@]5(C)CC[C@H](O)C(C)(C)[C@@H]5CC[C@]43C)[C@@H]12`: 38.4% (inactive); for `CCCCCCCCc1ccc(CCC(N)(CO)CO)cc1`: 288% (inactive); for `COc1ccc2c(c1OC)C(=O)OC2[C@H]1c2c(cc3c(c2OC)OCO3)CCN1C` (stereo not given in full): 70.4% (inactive). The same measure, in the same setting: with `COc1cc2c(cc1O)CCC1C2CC[C@@]2(C)C1CC[C@@H]2O` (stereo not given in full) the figure was 243% (inactive); with `N#Cc1cc(NC(=O)Nc2nnc(-c3ccncc3)s2)ccc1-c1cn[nH]c1`, -5.11% (inactive); with `OCc1ccccc1O[C@@H]1O[C@H](CO)[C@H](O)[C@H](O)[C@H]1O`, -24.3% (inactive). In the case of `Cc1[nH]c(C=C2C(=O)Nc3ccccc32)c(C)c1CCC(=O)O`, the “activity change, negative = inhibition” value is 28.6% (inactive). Still for that read-out and setting: the same measure for `CC(=O)OCC(=O)[C@@]12N=C(C)O[C@H]1C[C@H]1[C@@H]3CCC4=CC(=O)C=C[C@]4(C)[C@@H]3[C@@H](O)C[C@@]12C`: 26% (inactive); for `CC(=O)N[C@@H]1[C@H](O[C@@H]2c3ccc(c(Cl)c3)Oc3cc4cc(c3O[C@H]3O[C@H](CO)[C@@H](O)[C@H](O)[C@H]3NC(=O)CCCCCCCC(C)C)Oc3ccc(cc3Cl)C[C@H]3NC(=O)[C@H](N)c5ccc(O)c(c5)Oc5cc(O)cc(c5)[C@H](NC3=O)C(=O)N[C@H]4C(=O)N[C@H]3C(=O)N[C@@H]2C(=O)N[C@@H](C(=O)O)c2cc(O)cc(O[C@H]4O[C@H](CO)[C@@H](O)[C@H](O)[C@H]4O)c2-c2cc3ccc2O)O[C@H](CO)[C@@H](O)[C@@H]1O`: 7.81% (inactive).

As to `CN1CCc2c(c3ccccc3n2Cc2ccc(C(=O)NO)cc2)C1`, the “activity change, negative = inhibition” value was 96.6% (inactive).

As to `CC(C)(O)[C@H]1CC[C@@](C)([C@H]2[C@@H](O)C[C@@]3(C)[C@@H]4C[C@H](O[C@@H]5O[C@H](CO)[C@@H](O)[C@H](O)[C@@H]5O)[C@H]5C(C)(C)[C@@H](O[C@@H]6OC[C@@H](O)[C@H](O)[C@@H]6O)CC[C@@]56C[C@@]46CC[C@]23C)O1`, the “activity change, negative = inhibition” value is 39.1% (inactive). Consider `CC(C)Oc1ccc(C(=O)N[C@H](CNC(=O)CN(C)C)Cc2ccc(-c3cn4cccc([C@H](C)O)c4n3)cc2)cc1Cl`, for which the “activity change, negative = inhibition” value is 59.1% (inactive). For `O=c1[nH]c(=O)n([C@H]2C[C@@H](O)[C@@H](CO)O2)cc1F`, the “activity change, negative = inhibition” value was 69.1% (inactive). Regarding `Cc1c2oc3c(C)ccc(C(=O)NC4C(=O)NC(C(C)C)C(=O)N5CCCC5C(=O)N(C)CC(=O)N(C)C(C(C)C)C(=O)OC4C)c3nc-2c(C(=O)NC2C(=O)NC(C(C)C)C(=O)N3CCCC3C(=O)N(C)CC(=O)N(C)C(C(C)C)C(=O)OC2C)c(N)c1=O` (stereo not given) (I: TVP[Sar][NMeV] / II: TVP[Sar][NMeV]; ester I:1-I:C, II:1-II:C; linker I:N-II:N via Actinocin(9to1); configuration not given here), the result was inactive. Regarding `CCS(=O)(=O)Nc1ccc2[nH]c(O)c(C(=Nc3ccc(CN4CCCCC4)cc3)c3ccccc3)c2c1`, the “activity change, negative = inhibition” value was 0% (inactive). Take `C#CCC(Cc1cnc2nc(N)nc(N)c2n1)c1ccc(C(=O)N[C@@H](CCC(=O)O)C(=O)O)cc1` (stereo not given in full): the “activity change, negative = inhibition” value was 4.84% (inactive).

In the case of `N#Cc1c(C2CCNCC2)cc(-c2c(O)cccc2OCC2CC2)nc1N`, the “activity change, negative = inhibition” value was 278% (inactive).

Take `CCN1CCN(C(=O)N[C@H](C(=O)N[C@@H]2C(=O)N3C(C(=O)O)=C(CSc4nnnn4C)CS[C@@H]23)c2ccc(O)cc2)C(=O)C1=O`: the “activity change, negative = inhibition” value is 67.9% [at 13 µM] (inactive). Same read-out and setting: with `O=C(C=CC=Cc1ccc2c(c1)OCO2)N1CCCCC1` the figure was 45.6% (inactive); with `CC(C)c1cc(C(C)C)c(CC(=O)NS(=O)(=O)Oc2c(C(C)C)cccc2C(C)C)c(C(C)C)c1`, 0% (inactive).
